# According to ChEMBL document CHEMBL3988442, “University of Dundee, Small-Polar-MMV Screening Library” (2021):
# Biological target: AMP-activated protein kinase, AMPK (Homo sapiens) (UniProt P54646+O43741+P54619+Q9UGJ0+Q9Y478+Q13131+Q9UGI9)
# Assay: AMP-dependent Kinase enzyme assay. An in vitro enzyme assay that detects ADP turnover that is directly proportional to AMPK activity. This uses naive AMPK that is activated during the assay with MK-8722
# Type: functional
# Design: scale not given: direction of the effect not stated beside the values
# Details: 30 µM
row,SMILES,Percent Effect
1,Cc1ncc(C(=O)N2CCCC2c2c(C)nn(C)c2C)s1 (stereo not given),1.37%
2,CCN1CCC(CC(=O)NCc2nc(C)cc(C)n2)CC1,9.34%
3,Cc1cc(C(=O)NCCN2CCCCC2)nn1C(C)(C)C,24.9%
4,Oc1c(F)cc(CNc2cccc(-c3nnc[nH]3)c2)cc1F,40.3%
5,CS(=O)(=O)NC(=O)c1ccn(-c2ccc(Cl)c(Cl)c2)n1,4.97%
6,CCOCCC(=O)N1CCCC(c2cc(C(F)(F)F)[nH]n2)C1 (stereo not given),0.822%
7,CN1C[C@H](c2ccccc2)[C@H]2CN(C(=O)Cc3cccc(O)c3)CC[C@H]21,15.8%
8,CCN(CC)C1CCN(c2ncnc3c2CCN(C(=O)C2CC2)C3)C1 (stereo not given),-3.94%
9,Cc1cc(=O)n2nc(Oc3ccc(F)c(F)c3)sc2n1,-9.97%
10,COc1ccc(CN2CC[C@@]3(O)CCCC[C@H]3C2)cc1C(=O)O,-10%
11,CCOCCN1CCN(c2ncccc2C#N)CC1CC (stereo not given),4.43%
12,CCOc1ccc(C(=O)NC2CCN(c3ncccn3)CC2)cc1C,0.756%
13,CN(Cc1ccncc1)c1cncc(Br)c1,3.2%
14,Cc1c(C(=O)N(C)c2ccccc2)cccc1N(C)S(C)(=O)=O,12%
15,CC(C)N(C)S(=O)(=O)c1ccc2c(c1)CCN(C(=O)c1cnccn1)C2,0.361%
16,COc1ccc(CN(C)C(=O)CN2CC(n3cc(C)cn3)C2)cc1F,-3.71%
17,O=c1c(CN2CCCCC2)coc2ccc(Cl)cc12,-4.07%
18,CN1CCN([C@H]2CCN(C(=O)c3cc(Cl)cn3C)C[C@H]2CCCO)CC1,13.2%
19,CCOc1ccccc1-n1c(C2CC2)n[nH]c1=O,2.2%
20,CN(C)S(=O)(=O)N1CCCC(c2nccnc2-c2cccc(Cl)c2)C1 (stereo not given),16%

row,SMILES,Percent Effect
1,COc1ccc(O)c(C(=O)NCC2CCCN(C3CCOCC3)C2)c1 (stereo not given),12.5%
2,Cc1cc(NC(=O)CN2CCN(C3CCCC3)C(=O)C2)nn1C,8.93%
3,N[C@H]1CN(C(=O)c2ccc3[nH]c(CO)nc3c2)C[C@@H]1c1ccccc1,3.57%
4,CNC(=O)COC(=O)c1ccn(-c2ccc(Cl)c(Cl)c2)n1,1.87%
5,N#CC1COCCN1C(=O)c1ccc2cc[nH]c2c1 (stereo not given),6.24%
6,COc1ccc(OCc2noc(CN(C)C3CCS(=O)(=O)C3)n2)cc1 (stereo not given),-2.23%
7,CC(C)Cn1cc(NC(=O)c2cccc(N(C)C)c2)cn1,1.9%
8,O=C(C1COCCO1)N1CCN(CC(F)(F)F)c2ccccc21 (stereo not given),12.8%
9,COCCOc1ncccc1NCc1nc2ccccc2n1C,7.32%
10,Cc1cc(C)nc(NC2CC(=O)N(C)C2)n1 (stereo not given),-3.57%
11,COc1ccc(CC2(CO)CCN(c3cc(N)ncn3)CC2)cc1,8.25%
12,Cn1ccnc1CNCCNc1ncc(Cl)cc1Cl,-1.1%
13,CC(C)C1CCCN1C(=O)Nc1ccc(=O)n(C)c1 (stereo not given),56.6%
14,Nc1ccc(C(=O)N2CCC(Oc3cccc(C(F)(F)F)c3)CC2)cn1,6.7%
15,O=C(NC1CC1)C1CNCCN1C(=O)CCOc1ccccc1 (stereo not given),4.98%
16,CCN(C)S(=O)(=O)N1CCC(C(O)c2ccc(Cl)cc2)CC1 (stereo not given),1.46%
17,O=C1CC2(CCN(Cc3ccc(-c4ccccc4)s3)C2)C(=O)N1 (stereo not given),84.9%
18,Cc1ccsc1C(CNC(=O)c1cc(=O)[nH]c(=O)[nH]1)N(C)C (stereo not given),3.78%
19,CS(=O)(=O)N1CC[C@]2(O)CCN(c3ccnc(N)n3)C[C@@H]2C1,-13.7%
20,CNCC(=O)NC1CC(C)(C)Cc2nc(C(C)(C)C)ncc21 (stereo not given),-7.88%
